From PubChem BioAssay come the findings set out here.

Calls of active or inactive are those of the source.

Assay [1] is described as follows: small molecules captured by biotinylated probe aFSTL3 – biochemical, small-molecule microarray, fluorescence 635/667, stem cell growth factor project, primary screen (AID 1064).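 Note: measures binding of the biotinylated anti-FSTL3 antibody to printed compounds.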 The note with it: higher = more signal.
The nature of assay [2]: binders from COS7 lysate, DM2A8 probe, primary screen, torsin A project, cell lysate, small-molecule microarray, fluorescence 635/667 (AID 1065). The conditions noted are these: higher = more signal, COS7 lysate expressing mutant human TOR1A.
Assay [3] can be described thus: small molecules captured by biotinylated probe aFGF2 – biochemical, small-molecule microarray, fluorescence 635/667, stem cell growth factor project, primary screen (AID 1067).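 Note: measures binding of biotinylated aFGF2 protein to printed compounds on slides; z-score merges feature fluorescence and signal-to-noise across triplicate slides.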 The conditions noted are these: higher = more signal.
Assay [4] in a line: small molecules captured by biotinylated probe aFGF10 – biochemical, small-molecule microarray, fluorescence 635/667, stem cell growth factor project, primary screen (AID 1071).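 Note: score merges 667 nm spot intensity and signal to noise from triplicate slides.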 The note with it: higher = more signal.
In assay [5] the target is Neurogenic locus notch homolog protein 2 (Homo sapiens) (UniProt Q04721). The assay is described as follows: small molecules binding Notch2 protein – biochemical, small-molecule microarray, 635 nm fluorescence, stem cell growth factors, primary screen (AID 1073). The conditions noted are these: higher = more signal.
In assay [6] the target is Pro-neuregulin-1, membrane-bound isoform (Homo sapiens) (UniProt Q02297). Briefly: small molecules binding neuregulin-1 protein – biochemical, small-molecule microarray, fluorescence 635/667, psychiatric disease protein project, primary screen (AID 1075).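 Note: score combines 667 nm spot fluorescence with signal to noise.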 The note with it: NRG1 binding, 635 nm fluorescence, higher = more signal.
Sequence of Pro-neuregulin-1, membrane-bound isoform (Homo sapiens) (Q02297 whole entry, looked up, the tested form may be a part, canonical isoform): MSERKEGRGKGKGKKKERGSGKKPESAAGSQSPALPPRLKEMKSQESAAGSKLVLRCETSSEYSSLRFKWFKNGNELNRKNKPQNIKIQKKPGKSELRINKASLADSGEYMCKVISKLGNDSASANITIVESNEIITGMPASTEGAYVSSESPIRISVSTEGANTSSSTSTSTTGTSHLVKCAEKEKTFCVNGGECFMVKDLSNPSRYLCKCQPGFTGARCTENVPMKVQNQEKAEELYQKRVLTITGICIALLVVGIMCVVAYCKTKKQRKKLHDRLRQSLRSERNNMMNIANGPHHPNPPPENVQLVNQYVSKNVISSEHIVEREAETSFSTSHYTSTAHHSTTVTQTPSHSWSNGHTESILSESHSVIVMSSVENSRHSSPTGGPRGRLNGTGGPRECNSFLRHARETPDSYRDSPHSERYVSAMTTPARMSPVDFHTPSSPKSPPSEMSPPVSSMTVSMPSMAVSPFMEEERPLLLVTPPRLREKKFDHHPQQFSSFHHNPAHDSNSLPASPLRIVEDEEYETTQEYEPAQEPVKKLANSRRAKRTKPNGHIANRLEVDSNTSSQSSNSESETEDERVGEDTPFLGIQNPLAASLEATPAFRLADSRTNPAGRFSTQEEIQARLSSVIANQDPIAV
In assay [7] the test system is Neuregulin-1 EGF-like domain. The assay is described as follows: small molecules binding NRG1 EGF domain – biochemical, small-molecule microarray, 635 nm fluorescence, primary screen (AID 1081).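 Note: binding of the protein to compounds printed on small-molecule microarray slides.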 The note with it: higher = more signal.
Assay [8] in a line: FRG1 expression reporter modulators in myotubes – cell-based, C2C12 myotubes, firefly/Renilla luciferase, luminescence, FRG1 inhibition for FSHD, primary screen (AID 1084). The conditions noted are these: FRG1 promoter luciferase, higher = more signal, called active from +8 up or from −8 down.
Assay [9] is described as follows: small molecules captured by biotinylated probe aFST – biochemical, small-molecule microarray, fluorescence 635/667, stem cell growth factor project, primary screen (AID 1086).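 Note: score merges 667 nm fluorescence with signal-to-noise of each printed compound spot.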 The conditions noted are these: higher = more signal.
Assay [10] can be described thus: binders of probe aHhip on microarray, primary screen, stem cell growth factor project, biochemical, small-molecule microarray, fluorescence 635/667 (AID 1087).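 Note: score merges spot fluorescence at 667nm with spot signal to noise ratio.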 The conditions noted are these: higher = more signal.
The test system of assay [11] is PRMT1 (protein arginine N-methyltransferase 1). The assay is described as follows: small molecules binding arginine methyltransferase PRMT1 – biochemical, small-molecule microarray, 635 nm fluorescence, primary screen (AID 1088).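 Note: binding of Prmt1 protein to compounds spotted on small-molecule microarray slides.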 The note with it: higher = more signal.
A short description of assay [12]: growth effects on S. cerevisiae YJM789 – YJM789 clinical isolate, OD600, 24 h, basal, primary screen (AID 1089).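 Note: growth of clinical yeast isolate S. cerevisiae YJM 789 seeded 1000 cells per well; test concentration not given here.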 The conditions noted are these: higher = more signal, called active from +8 up or from −8 down.
Assay [13] is described as follows: S. pombe growth modifiers, basal conditions – strain 972, OD600, 24 h, no modulator, primary screen (AID 1090).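 Note: basal condition with compound alone and no growth modifier present; test concentration not given here.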 The conditions noted are these: S. pombe 972 growth, higher = more signal, called active from +8 up or from −8 down.
The nature of assay [14]: budding yeast growth modifiers under rapamycin – strain BY4716, OD600, 96 h, primary screen (AID 1091). Note: test concentration not given here. The note with it: S. cerevisiae BY4716 + rapamycin, higher = more signal, called active from +8 up or from −8 down.
For assay [15], the target named is Torsin-1A-interacting protein 2 (Homo sapiens) (UniProt Q8NFQ8). Briefly: small molecules binding lysate-expressed LULL1 – cell lysate, human LULL1 lysate, 635/667 nm fluorescence, primary screen (AID 1092).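 Note: probe is lysate of COS7 cells overexpressing human LULL1; score merges per-feature 667 nm fluorescence with signal-to-noise.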 The conditions noted are these: small-molecule microarray, hLULL1 lysate binding, 635 nm fluorescence; higher = more signal.
Sequence of Torsin-1A-interacting protein 2 (Homo sapiens) (Q8NFQ8 whole entry, looked up): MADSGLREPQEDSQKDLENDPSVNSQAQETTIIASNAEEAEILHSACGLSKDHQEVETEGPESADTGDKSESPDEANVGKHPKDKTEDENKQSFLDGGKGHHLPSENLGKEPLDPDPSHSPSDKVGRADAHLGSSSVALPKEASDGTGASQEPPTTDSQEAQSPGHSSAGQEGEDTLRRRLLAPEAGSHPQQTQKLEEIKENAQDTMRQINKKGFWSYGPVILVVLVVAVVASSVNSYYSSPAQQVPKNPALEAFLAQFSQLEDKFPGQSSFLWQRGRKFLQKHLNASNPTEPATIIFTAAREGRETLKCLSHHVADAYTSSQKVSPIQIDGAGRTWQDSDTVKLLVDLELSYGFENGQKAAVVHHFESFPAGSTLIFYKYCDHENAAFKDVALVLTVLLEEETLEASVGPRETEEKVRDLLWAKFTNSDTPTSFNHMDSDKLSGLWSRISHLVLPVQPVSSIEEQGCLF
A short description of assay [16]: optical density change of DRC41 E. coli – strain DRC41, OD650, 24 h, E. coli filamentation project, primary screen (AID 1093).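 Note: MC1000 strain lacking acrAB efflux and sulA so SOS filamentation is blocked; test concentration not given here.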 The conditions noted are these: E. coli DRC41 growth, higher = more signal, called active from +8 up or from −8 down.
A short description of assay [17]: probe aLefty2 binding to arrayed compounds – biochemical, biotinylated probe, 635/667 nm fluorescence, primary screen (AID 1094).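 Note: score merges spot fluorescence near 667 nm with spot signal-to-noise ratio.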 The note with it: small-molecule microarray, higher = more signal.
The subject of assay [18] is Noggin (protein binding on small-molecule microarray). The assay is described as follows: small molecules binding Noggin protein – biochemical, 635/667 nm fluorescence, primary screen (AID 1095).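 Note: score merges 667 nm feature fluorescence with signal to noise over triplicate slides.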 The conditions noted are these: 635 nm fluorescence, higher = more signal.
The target of assay [19] is Neurogenic locus notch homolog protein 3 (Homo sapiens) (UniProt Q9UM47). The assay is described as follows: small molecules binding NOTCH3 protein – biochemical, 635/667 nm fluorescence, primary screen (AID 1096). The conditions noted are these: small-molecule microarray, 635 nm fluorescence, higher = more signal.
Sequence of Neurogenic locus notch homolog protein 3 (Homo sapiens) (Q9UM47 whole entry, looked up): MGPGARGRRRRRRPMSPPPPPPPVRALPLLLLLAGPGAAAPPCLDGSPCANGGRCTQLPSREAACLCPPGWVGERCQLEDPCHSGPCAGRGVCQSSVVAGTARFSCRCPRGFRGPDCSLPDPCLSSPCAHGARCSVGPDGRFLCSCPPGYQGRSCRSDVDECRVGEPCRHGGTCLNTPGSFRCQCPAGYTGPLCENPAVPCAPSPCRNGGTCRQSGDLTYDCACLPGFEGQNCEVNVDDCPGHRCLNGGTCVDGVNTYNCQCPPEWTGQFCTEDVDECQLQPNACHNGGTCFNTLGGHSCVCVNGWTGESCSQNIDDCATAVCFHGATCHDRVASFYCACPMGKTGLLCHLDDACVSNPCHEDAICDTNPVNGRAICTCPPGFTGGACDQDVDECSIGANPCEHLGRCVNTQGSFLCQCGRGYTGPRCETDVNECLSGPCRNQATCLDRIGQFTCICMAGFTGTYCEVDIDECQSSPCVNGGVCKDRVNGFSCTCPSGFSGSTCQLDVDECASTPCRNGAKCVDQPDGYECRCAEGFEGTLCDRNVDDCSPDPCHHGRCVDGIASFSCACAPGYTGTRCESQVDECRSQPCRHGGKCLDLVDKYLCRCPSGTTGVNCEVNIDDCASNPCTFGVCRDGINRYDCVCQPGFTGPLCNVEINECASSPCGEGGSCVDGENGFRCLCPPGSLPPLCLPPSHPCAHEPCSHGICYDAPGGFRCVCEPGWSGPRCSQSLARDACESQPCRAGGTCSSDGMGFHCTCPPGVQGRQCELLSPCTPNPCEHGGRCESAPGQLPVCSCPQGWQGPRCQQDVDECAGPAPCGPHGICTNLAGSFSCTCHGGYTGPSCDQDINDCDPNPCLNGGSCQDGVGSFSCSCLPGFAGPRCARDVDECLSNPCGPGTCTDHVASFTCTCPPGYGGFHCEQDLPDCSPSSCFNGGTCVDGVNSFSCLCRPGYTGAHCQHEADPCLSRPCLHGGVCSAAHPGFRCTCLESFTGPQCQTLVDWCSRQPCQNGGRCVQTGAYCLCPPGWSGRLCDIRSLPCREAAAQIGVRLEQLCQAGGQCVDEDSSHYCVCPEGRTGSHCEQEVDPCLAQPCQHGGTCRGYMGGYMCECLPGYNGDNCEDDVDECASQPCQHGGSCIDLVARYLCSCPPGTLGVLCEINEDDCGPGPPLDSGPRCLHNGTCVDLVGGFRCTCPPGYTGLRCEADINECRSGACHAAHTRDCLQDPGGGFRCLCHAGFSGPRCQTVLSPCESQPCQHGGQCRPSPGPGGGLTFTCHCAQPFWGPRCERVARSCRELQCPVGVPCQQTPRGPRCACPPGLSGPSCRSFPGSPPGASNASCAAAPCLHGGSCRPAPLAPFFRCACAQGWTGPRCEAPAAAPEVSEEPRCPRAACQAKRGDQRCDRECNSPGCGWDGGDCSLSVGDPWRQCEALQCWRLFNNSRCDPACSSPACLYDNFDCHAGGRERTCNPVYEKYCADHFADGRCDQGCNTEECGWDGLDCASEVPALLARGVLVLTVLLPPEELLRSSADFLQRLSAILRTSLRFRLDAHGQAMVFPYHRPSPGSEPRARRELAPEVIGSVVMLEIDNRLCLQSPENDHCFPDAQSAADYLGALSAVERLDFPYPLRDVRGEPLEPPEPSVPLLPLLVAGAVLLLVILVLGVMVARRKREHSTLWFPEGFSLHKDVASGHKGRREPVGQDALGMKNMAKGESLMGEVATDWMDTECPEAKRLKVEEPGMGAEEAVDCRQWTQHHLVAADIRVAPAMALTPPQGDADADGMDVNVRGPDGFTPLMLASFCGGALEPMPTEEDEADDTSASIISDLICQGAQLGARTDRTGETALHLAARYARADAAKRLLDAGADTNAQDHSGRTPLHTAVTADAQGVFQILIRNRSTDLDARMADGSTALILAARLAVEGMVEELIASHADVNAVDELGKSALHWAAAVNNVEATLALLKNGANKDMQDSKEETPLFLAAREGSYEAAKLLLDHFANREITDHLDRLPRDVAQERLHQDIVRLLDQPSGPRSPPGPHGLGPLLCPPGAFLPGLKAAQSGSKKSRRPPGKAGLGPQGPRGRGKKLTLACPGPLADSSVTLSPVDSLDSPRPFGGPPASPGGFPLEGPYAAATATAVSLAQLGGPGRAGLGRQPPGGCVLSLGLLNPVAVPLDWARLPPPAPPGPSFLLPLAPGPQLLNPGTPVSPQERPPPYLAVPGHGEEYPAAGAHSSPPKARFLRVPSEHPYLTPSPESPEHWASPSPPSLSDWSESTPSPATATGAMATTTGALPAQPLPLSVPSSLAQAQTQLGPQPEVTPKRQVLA
The nature of assay [20]: probe aEGFR binding to arrayed compounds – biochemical, biotinylated probe, 635/667 nm fluorescence, primary screen (AID 1097).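 Note: probe is a biotinylated anti-EGFR antibody binding compounds printed on slides; score combines fluorescence near 667 nm and signal to noise of each spot.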 The conditions noted are these: small-molecule microarray, higher = more signal.

For the molecule `C=CCC(OC(C)=O)[C@@H]1[C@@H](N(Cc2cccc3ccccc23)C(=O)c2ccc(C)cc2)c2cc(OCCCO)ccc2N1C(=O)Cc1ccc(OC)cc1` (stereo not given in full), the composite z-score in assay [1] is -0.186; in assay [2] it was 0.307; in assay [3], -0.117; in assay [4], 0.29; in assay [5], 0.0151; in assay [6], 0.0635. In addition, the composite z-score was -0.391 in assay [7]; 0.146 in [9]; -0.0994 in assay [10]; 0.479 in assay [11]; -0.204 in [15]; -0.128 in assay [17]. The composite z-score in assay [18] is 0.146; in assay [19], -0.139; in [20], -0.0828. The z-score in [8] was -1.71 (inactive); in assay [12], -3.36 (inactive); in assay [13], 0.365 (inactive); in assay [14], -1.4 (inactive); in [16] it was 0.761 (inactive).
Consider `Cc1ccc(S[C@]2(C(=O)NCC(C)C)CC(=O)N(Cc3ccccc3Cl)[C@@H]2c2ccc(CO)cc2)cc1`, for which the composite z-score is 1.27 in assay [1]; -0.48 in assay [2]; -0.151 in assay [3]; -0.584 in assay [4]; -1.36 in [5]; -0.612 in [6]. The composite z-score in assay [7] is -0.232; in [9], -0.982; in assay [10], -0.284; in assay [11] it was -0.446; in [15], 0.294; in assay [17] it was -0.0216. For the same molecule, the figures for the composite z-score in assay [18], in assay [19] and in assay [20] were -1.98, -1.5 and -0.228, respectively. Further, the z-score in [8] is -2.55 (inactive); in assay [12] it was -0.259 (inactive); in [13], -0.751 (inactive); in assay [14] it was -0.0993 (inactive); in assay [16], -0.0077 (inactive).
Take `O=C1O[C@@H](c2ccccc2)[C@@H](c2ccccc2)N2[C@@H](c3ccc(OCCO)cc3)[C@]3(C(=O)Nc4ccccc43)[C@@H](C(=O)Nc3nc4ccccc4s3)[C@H]12`: the composite z-score in assay [1] came to 0.509; in [2], 0.58; in assay [3] it was 0.0732; in [4], 0.962; in [5], 1.49; in [6], 1.45. Also, the composite z-score came out at 1.3 in assay [7]; 1.01 in assay [9]; 0.629 in assay [10]; 1.53 in [11]; 3.34 in assay [15]; 0.321 in [17]. Besides, the composite z-score in assay [18] came to 1.3; in [19] it was 1.11; in [20] it was 0.224. Moreover, the z-score was -3.08 (inactive) in [8]; 1.46 (inactive) in assay [12]; 1.15 (inactive) in assay [13]; 2.44 (inactive) in assay [14]; 0.344 (inactive) in [16].
On to `C=CC(COC(C)=O)NS(=O)(=O)c1ccc(Br)cc1` (stereo not given), for which the composite z-score in [1] is -0.647; in assay [2] it was 0.58; in assay [3], -0.105; in assay [4], 0.366; in [5] it was 0.363; in assay [6] it was 0.0456. Further, the composite z-score in assay [7] turned out to be 0.583; in [9], 0.0296; in assay [10], 0.174; in assay [11], 0.1; in assay [15], 0.185; in assay [17], 0.0216. Moreover, the composite z-score in [18] was determined as 0.598; in [19] it was 0.604; in [20], 0.0749. The z-score was -0.747 (inactive) in assay [8]; -0.141 (inactive) in assay [12]; -0.467 (inactive) in assay [13]; -0.9 (inactive) in assay [14]; -0.975 (inactive) in assay [16].
In the case of `[N-]=[N+]=NCc1ccccc1C[C@]1(C(=O)NCC(O)CO)N=C(c2ccc(OCCCO)cc2)O[C@H]1c1ccccc1N=[N+]=[N-]` (stereo not given in full), the composite z-score in [1] was 1.55; in assay [2], 0.459; in assay [3], -0.01; in [4] it was 0.77; in assay [5] it was 0.814; in [6] it was 1.17. Further, the composite z-score in [7] is 0.731; in assay [9] it was 0.575; in [10], -0.194; in assay [11], -0.384; in assay [15] it was 2.61; in [17], 0.679. The composite z-score was -0.761 in assay [18], -0.25 in assay [19] and 0.428 in assay [20]. The z-score in assay [8] is -0.5 (inactive); in [12], 0.727 (inactive); in assay [13], 0.325 (inactive); in assay [14], 2.77 (inactive); in [16], 1.02 (inactive).
